{
  "source": "PubChem BioAssay (NCATS)",
  "note": "Records with an inconclusive call do not appear. Entries that show only a call come without a potency. Active and inactive are the calls of the source. The call rests on the fitted dose curve; in most records, active means well fitted cell-killing curve with a large enough effect; inconclusive means small, poorly fitted or top-dose-only effect, or effect the other way; inactive means flat fitted curve, though single readings scatter. Potency means the concentration at half of the fitted maximal effect.",
  "data": [
    {"assay": "qHTS of pediatric cancer cell lines to identify multiple opportunities for drug repurposing: Confirmatory screen for control Hh wild type fibroblast cells (AID 1347121); further: nearly all actives have a fitted effect of over 70% in size", "details": "viability qHTS; series mostly up to 45.9 µM", "from_the_text": "Drug repurposing or repositioning has been offered as a strategy for drug development in oncology programs. This approach has special potential for childhood cancers and other rare or orphan diseases, where the expected return on new drug development has been a disincentive to pharmaceuticals.\nIn this project we exploit the poly-pharmacology of drugs to discover new indications via phenotypic screening of a panel of 19 well-characterized cell lines derived from solid tumors seen in children and adolescents. The goal is to identify approved drugs with previously unrecognized anticancer properties that has the potential to reveal new mechanisms and biological processes involved in carcinogenesis or drug resistance. We employed a titration-based paradigm (quantitative high-throughput screening or qHTS), where all compounds were tested at multiple concentrations for their effect on cell viability. Concentration-response curves (CRCs) were derived directly from the primary screen, and both potency and efficacy values were used to identify compounds with robust bioactivity profiles. We screened the NIH Chemical Genomics Center (NCGC) Pharmaceutical Collection (NPC) and Mechanism Interrogation Plate (MIPE) small molecule collections of approved and investigational compounds against these cell lines; and measured metabolically active cells after 48 hours of compound treatment as a proxy for cell viability.\nAssay Submitter: Nathalia J. Martinez, National Center for Advancing Translational Sciences, National Institutes of Health, Rockville, MD, USA; email: natalia.martinez@nih.gov\n[1] Shen, M et al. Quantitative high-throughput phenotypic screening of pediatric cancer cell lines identifies multiple opportunities for drug repurposing. Oncotarget 2017 Dec 19;9(4):4758-4772. PMID 29435139.\nThe cells were obtained from University of North Carolina (UNC), Pediatric Preclinical Testing Program (PPT), and Coriell Institute (CI).\nqHTS cell viability assay:\nCells were assayed in growth media at a density of 500-1,000 cells/well. Five microliters of cells were dispensed into 1,536-well, white, solid-bottom, TC-treated plates (Greiner Bio One) using a multidrop dispenser and incubated at 37 degrees C, 5% CO2, under a humidified atmosphere for 5 hours. Twenty-three nanoliters of compounds and controls (neutral control DMSO or positive control bortezomib at final concentration of 2.3 µM) were subsequently transferred by Kalypsys pintool. For primary screens, the MIPE collection was tested at 11-point dilutions (final concentrations range from 0.78 nM to 46 µM) and the NPC collection at 8-point dilutions (final concentrations range from 0.59 nM to 46 µM). Compounds tested in follow-up screens were assayed at 11-point dilutions. Cells were incubated for 48 hours, followed by addition of 3 µL of CellTiter-Glo (Promega). After a 15 min incubation at room temperature, samples were analyzed for luminescence intensity using a ViewLux High-throughput CCD imager equipped with clear filters.", "values": [
      {"smiles": "Cc1c(C)c2c(c(C)c1O)CCC(C)(COc1ccc(CC3SC(=O)NC3=O)cc1)O2", "note": "(stereo not drawn)", "Potency": "inactive"},
      {"smiles": "CN(C)c1ccc(C2Nc3ccc4ccccc4c3C3=C2C(=O)CC(C)(C)C3)cc1Br", "note": "(stereo not drawn)", "Potency": "inactive"},
      {"smiles": "CCN(CC)CCCC(C)Nc1ccnc2cc(Cl)ccc12", "note": "(stereo not drawn)", "Potency": "inactive"},
      {"smiles": "OC[C@H](Cc1ccccc1)Nc1nc(Oc2ccc3c(c2)CCC3)nc2c1ncn2Cc1ccc(-c2ccccc2)cc1", "Potency": "inactive"},
      {"smiles": "CC(C=CC1=C(C)CCCC1(C)C)=CC=CC(C)=CC(=O)O", "Potency": "inactive"},
      {"smiles": "COc1cc2nccc(Oc3ccc(NC(=O)NC4CC4)c(Cl)c3)c2cc1C(N)=O", "Potency": "inactive"},
      {"smiles": "O=NN(CCCl)C(=O)NCCCl", "Potency": "inactive"},
      {"smiles": "NCCCC(N)(C(=O)O)C(F)F", "note": "(stereo not drawn)", "Potency": "inactive"},
      {"smiles": "CCOc1cc(N2CCC(O)CC2)ccc1Nc1ncc2c(n1)N(C)c1ccccc1C(=O)N2C", "Potency": "inactive"},
      {"smiles": "CNCc1ccc(-c2[nH]c3cc(F)cc4c3c2CCNC4=O)cc1", "Potency": "inactive"},
      {"smiles": "NC(=O)c1ccc(I)c([N+](=O)[O-])c1", "Potency": "inactive"},
      {"smiles": "Cc1cn[nH]c1", "Potency": "inactive"},
      {"smiles": "CCC(C)n1ncn(-c2ccc(N3CCN(c4ccc(OC[C@H]5CO[C@](Cn6cncn6)(c6ccc(Cl)cc6Cl)O5)cc4)CC3)cc2)c1=O", "note": "(stereo partly drawn)", "Potency": "inactive"},
      {"smiles": "Nc1nc2c(ncn2COCCO)c(=O)[nH]1", "Potency": "inactive"},
      {"smiles": "COc1cccc2cc(-c3nc(C4CCC(C(=O)O)CC4)n4ncnc(N)c34)[nH]c12", "note": "(stereo not drawn)", "Potency": "inactive"},
      {"smiles": "NC(N)=NC(=O)c1nc(Cl)c(N)nc1N", "Potency": "inactive"},
      {"smiles": "CO[C@@H]1[C@H](N(C)C(=O)c2ccccc2)C[C@H]2O[C@]1(C)n1c3ccccc3c3c4c(c5c6ccccc6n2c5c31)C(=O)NC4", "Potency": "inactive"},
      {"smiles": "Cn1cnc([N+](=O)[O-])c1Sc1ncnc2nc[nH]c12", "Potency": "inactive"},
      {"smiles": "C#Cc1cccc(Nc2ncnc3cc(OCCOC)c(OCCOC)cc23)c1", "Potency": "inactive"},
      {"smiles": "CS(=O)(=O)c1ccc(C(=O)Nc2ccc(Cl)c(-c3ccccn3)c2)c(Cl)c1", "Potency": "inactive"},
      {"smiles": "Cc1oncc1C(=O)Nc1ccc(C(F)(F)F)cc1", "Potency": "inactive"},
      {"smiles": "O=C(NOC[C@H](O)CO)c1ccc(F)c(F)c1Nc1ccc(I)cc1F", "Potency": "inactive"},
      {"smiles": "OC(CN1CCC(Cc2ccc(F)cc2)CC1)c1ccc(Cl)cc1", "note": "(stereo not drawn)", "Potency": "inactive"},
      {"smiles": "CCCS(=O)(=O)Nc1ccc(F)c(C(=O)c2c[nH]c3ncc(-c4ccc(Cl)cc4)cc23)c1F", "Potency": "inactive"},
      {"smiles": "Nc1nc2[nH]cc(CCc3ccc(C(=O)N[C@@H](CCC(=O)O)C(=O)O)cc3)c2c(=O)[nH]1", "Potency": "inactive"},
      {"smiles": "Cn1cnc2c(F)c(Nc3ccc(Br)cc3Cl)c(C(=O)NOCCO)cc21", "Potency": "inactive"},
      {"smiles": "CCOc1ccn(-c2ccc(F)cc2)c(=O)c1C(=O)Nc1ccc(Oc2ccnc(N)c2Cl)c(F)c1", "Potency": "inactive"},
      {"smiles": "Nc1nc2ccc(OC(F)(F)F)cc2s1", "Potency": "inactive"},
      {"smiles": "O=C(c1cc(Cc2n[nH]c(=O)c3ccccc23)ccc1F)N1CCN(C(=O)C2CC2)CC1", "Potency": "inactive"},
      {"smiles": "C[C@]1(c2nc3c(C(N)=O)cccc3[nH]2)CCCN1", "Potency": "inactive"},
      {"smiles": "COCC(=O)NCC=Cc1ccc2ncnc(Nc3ccc(Oc4ccc(C)nc4)c(C)c3)c2c1", "Potency": "42.7 µM (active)"},
      {"smiles": "COc1ccc(-c2oc3cc(OC)ccc3c2C(=O)c2ccc(C#N)cc2)cc1", "Potency": "inactive"},
      {"smiles": "COc1cc(Nc2ncc3c(n2)-c2ccc(Cl)cc2C(c2c(F)cccc2OC)=NC3)ccc1C(=O)O", "Potency": "inactive"}
    ]}
  ]
}
